This is part of a sample that, as a whole, favours compounds with a hit. Of some 83,000 tested, about 20% had one in any assay.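 Cell lines were cultured in 96-well plates, exposed to a single compound concentration, and assessed for percent growth 48 hours later.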 A number with no mark means an inactive call. Active and inactive are the calls of the source. How the source made its calls: active means growth percent below 10; inactive means the rest.
What was measured:
Assay in all cases: NCI-60 one-dose screen, 48 h (100 = growth as untreated, 0 = no growth, -100 = all killed)
Conditions in all cases: 10 µM unless noted
SK-MEL-2 melanoma = tested on: SK-MEL-2 melanoma
EKVX NSCLC = tested on: EKVX NSCLC
SN12C renal = tested on: SN12C renal
UO-31 renal = tested on: UO-31 renal
TK-10 renal = tested on: TK-10 renal
ACHN renal = tested on: ACHN renal
CAKI-1 renal = tested on: CAKI-1 renal
CCRF-CEM leukemia = tested on: CCRF-CEM leukemia
MOLT-4 leukemia = tested on: MOLT-4 leukemia
SR leukemia = tested on: SR leukemia
RPMI-8226 leukemia = tested on: RPMI-8226 leukemia
OVCAR-8 ovarian = tested on: OVCAR-8 ovarian
OVCAR-5 ovarian = tested on: OVCAR-5 ovarian
OVCAR-4 ovarian = tested on: OVCAR-4 ovarian
IGROV1 ovarian = tested on: IGROV1 ovarian
OVCAR-3 ovarian = tested on: OVCAR-3 ovarian
HS 578T breast = tested on: HS 578T breast
NCI/ADR-RES ovarian = tested on: NCI/ADR-RES ovarian
SK-OV-3 ovarian = tested on: SK-OV-3 ovarian

Row | SMILES | growth (SK-MEL-2 melanoma) | growth (EKVX NSCLC) | growth (SN12C renal) | growth (UO-31 renal) | growth (TK-10 renal) | growth (ACHN renal) | growth (CAKI-1 renal) | growth (CCRF-CEM leukemia) | growth (MOLT-4 leukemia) | growth (SR leukemia) | growth (RPMI-8226 leukemia) | growth (OVCAR-8 ovarian) | growth (OVCAR-5 ovarian) | growth (OVCAR-4 ovarian) | growth (IGROV1 ovarian) | growth (OVCAR-3 ovarian) | growth (HS 578T breast) | growth (NCI/ADR-RES ovarian) | growth (SK-OV-3 ovarian)
1 | N#Cc1c(NC(=O)c2ccc(Br)cc2)sc2c1CCCC2 | 37% | 37% | 45.7% | 63% | 72.7% | 47.6% | 54.3% | 20.4% | 32.5% | 50.2% | 33.3% | 64.6% | 55.7% | 69.6% | 53.7% | 16.8% | 39.1% | 16.6% | –
2 | Cc1nn(-c2ccccc2)c2c1C(c1ccc([N+](=O)[O-])cc1)C(C#N)=C(N)O2 (stereo unspecified) | 123% | 115% | 101% | 70.4% | 141% | 108% | 115% | 90.3% | 101% | 91.5% | 74.1% | 90.9% | 106% | 100% | 82.9% | 122% | 103% | 104% | 107%
3 | Cn1nnnc1-c1ccc(N)cc1 | 89% | 93.8% | 110% | 79% | 97.3% | 98.7% | 93.2% | 100% | 92.5% | 87.6% | 103% | 107% | 94.1% | 100% | 99.2% | 101% | 96.8% | 98.1% | 95.8%
4 | N#C/C(=C\c1ccc2c(c1)OCO2)n1nnc2ccccc21 | 21.6% | 23% | 14.1% | 11.9% | 28.3% | 22.9% | 17.7% | 18.3% | 16.4% | 28% | – | 17.7% | -17.5% (active) | 34.2% | 4.33% (active) | -69% (active) | -4.27% (active) | 6.26% (active) | –
5 | N#C/C=C(\c1ccc([N+](=O)[O-])cc1)n1nnc2cc(Cl)c(Cl)cc21 | 65.8% | 38.6% | -20.1% (active) | -70.9% (active) | -16.2% (active) | -85% (active) | 40.9% | 9.49% (active) | 22.4% | 13% | – | 15.7% | 10.1% | 0.234% (active) | -43% (active) | -48% (active) | 27.8% | -4.34% (active) | –
6 | O=C1Nc2ccccc2/C1=N/N=C/c1ccc(OC2OC(CO)C(O)C(O)C2O)cc1 (stereo unspecified) | 107% | 100% | 101% | 78.6% | 110% | 103% | 95.1% | 107% | 112% | 116% | – | 102% | 98.2% | 115% | 116% | 113% | 98.9% | 106% | –
7 | N=C(N)c1ccc(-c2ccc(-c3ccc(Cl)cc3Cl)o2)nc1 | 103% | 95.4% | -42.8% (active) | -16.1% (active) | 61% | 12.3% | 53.8% | -12.9% (active) | 1.62% (active) | 1.87% (active) | – | 1.36% (active) | 77.2% | 22.6% | 25.4% | -3.34% (active) | -15.2% (active) | 71.6% | –
8 | N=C(N)c1ccc(-c2ccc(-c3ccc(Cl)cc3Cl)o2)cc1 | 105% | 58.5% | -78.3% (active) | -83.8% (active) | 30.5% | -89% (active) | 17.3% | 0.678% (active) | -29.2% (active) | 2.97% (active) | – | -23.5% (active) | 16% | -38.1% (active) | -76.6% (active) | -40.2% (active) | 29.7% | -46.8% (active) | –
